Screening data from PubChem BioAssay.
D1 ag = human D1 receptor agonism; HEK293 T-REx D1 cells, calcium flux, agonist mode; activation, % at 2 µM; hit rate 1% among 360,000
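Tetracycline-induced HEK293 TREx D1 cells, force-coupled to calcium signalling, were dye-loaded with a no-wash calcium kit. Compound was pin-added after a 10 s baseline. Fluorescence was read kinetically at 1 cycle/s for 180 s, with calcium rises flagged as agonism.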
TRHR enhancer = allosteric enhancers of human TRH receptor; P34981; enhancement, % at 2 µM; hit rate 0.66% among 360,000; TRHR cells, fluo-8 calcium fluorescence, EC20 TRH enhancement; in the data active means enhancement above about 30%
Target sequence (P34981 whole entry, looked up): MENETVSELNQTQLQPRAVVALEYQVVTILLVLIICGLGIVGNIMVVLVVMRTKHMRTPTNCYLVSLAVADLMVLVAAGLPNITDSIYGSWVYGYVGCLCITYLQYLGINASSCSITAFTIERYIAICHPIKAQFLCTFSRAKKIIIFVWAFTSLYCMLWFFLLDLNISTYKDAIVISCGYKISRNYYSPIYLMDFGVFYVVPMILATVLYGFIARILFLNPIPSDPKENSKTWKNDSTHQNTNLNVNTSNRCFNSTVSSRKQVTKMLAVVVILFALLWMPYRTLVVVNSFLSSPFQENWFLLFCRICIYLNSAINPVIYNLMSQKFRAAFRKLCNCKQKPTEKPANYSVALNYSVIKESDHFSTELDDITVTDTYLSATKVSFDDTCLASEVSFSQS
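Enhancer read-out: after compound pinning and an initial kinetic agonist-mode read, an EC20 of TRH (10 nM final) was injected and fluo-8 calcium signal (Ex 480/Em 530) followed at 1 s/cycle for 100 cycles in TRHR-expressing cells.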
D1 antagonist = human D1 dopamine receptor antagonism. HEK293 TREx D1 cells, calcium flux, dopamine EC80; stronger effect = lower value. activity change, negative = inhibition, % at 10 µM. hit rate 3.2% among 360,000; in the data active means activity change below about -30%
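Kinetic fluorescence of a calcium dye serves as the read-out. D1-expressing Hek293 Trex cells, induced overnight at 30 C, are exposed to compound for 180 s before an EC80 dopamine addition, then read 180 s further.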
D1 PAM = potentiators of human D1 dopamine receptor. potentiation, % at 10 µM. hit rate 0.036% among 360,000. AID 504651. P21728. HEK293 TREx D1 cells, calcium flux, dopamine EC20 potentiation; in the data active means potentiation above about 30%
TRHR agonist = TRH receptor (human) agonism; activation, % at 2 µM; hit rate 0.18% among 360,000; TRHR cells, calcium flux fluo-8, FDSS agonist mode; AID 493084; P34981
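In this calcium-flux screen, cells bearing human TRHR are dye-loaded with fluo-8, baselined for 10 cycles, then exposed to library compounds; positive kinetic calcium responses during the agonist phase mark hits, with TRH as control.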
A number is an active result; ! = repeats disagree. This is a sample that favours compounds with a hit; in the whole collection about 4.7% have one here. Unless noted, no stated cut-off is given here; in the data, active means activation above about 30%; inactive means the rest.

For Cc1cc(N/C(=N/S(=O)(=O)c2cc(F)ccc2F)c2ccccc2)n(-c2ccccc2)n1 the results were D1 ag inactive, TRHR enhancer inactive, D1 antagonist -36, D1 PAM inactive and TRHR agonist inactive.
COc1cc(NC(=O)Cn2c(=O)n(C(C)C)c(=O)c3oc4ccccc4c32)cc(OC)c1 was read as D1 ag inactive, TRHR enhancer inactive, D1 antagonist inactive, D1 PAM inactive and TRHR agonist inactive.
Screening COC(=O)c1ccc(NC(=O)COC(=O)c2nc3nccc(C)n3n2)cc1 returned D1 ag inactive, TRHR enhancer 33, D1 antagonist -35, D1 PAM inactive and TRHR agonist inactive.
`O=C(COC(=O)/C=C/c1ccc2ccccc2n1)NNC(=O)c1ccc([N+](=O)[O-])cc1` gave D1 ag inactive, TRHR enhancer inactive, D1 antagonist inactive, D1 PAM inactive and TRHR agonist inactive.
For O=S(=O)(Cc1cc(-c2ccc(Cl)cc2)no1)c1ccccc1 the results were D1 ag inactive, TRHR enhancer inactive, D1 antagonist inactive, D1 PAM inactive and TRHR agonist inactive.
For CC1CCc2c(sc(NC(=O)CSc3ncnc4c3cnn4-c3ccccc3Cl)c2C#N)C1 (stereo unspecified) the results were D1 ag inactive, TRHR enhancer inactive, D1 antagonist -39, D1 PAM inactive and TRHR agonist inactive.
O=[N+]([O-])c1ccccc1OCCN1CCOCC1 was read as D1 ag inactive, TRHR enhancer inactive, D1 antagonist inactive, D1 PAM inactive and TRHR agonist inactive.
Screening CCOC(=O)c1sc(Nc2nc3c(F)cccc3s2)cc1C returned D1 ag inactive, TRHR enhancer inactive, D1 antagonist inactive, D1 PAM inactive and TRHR agonist inactive.
Screening CCOc1ccc2nc(N(Cc3cccnc3)C(=O)c3ccc4c(c3)OCCO4)sc2c1 returned D1 ag inactive, TRHR enhancer inactive, D1 antagonist inactive, D1 PAM inactive and TRHR agonist inactive.
For Cn1cc(CN2CCC(C(O)c3cccs3)CC2)c(-c2cccc(Cl)c2)n1 (stereo unspecified) the results were D1 ag 41.5, TRHR enhancer inactive, D1 antagonist inactive, D1 PAM inactive and TRHR agonist inactive.
O=C(NCc1ccc(Cl)cc1)c1cnc2sc(N3CCCC3)nn2c1=O was read as D1 ag inactive, TRHR enhancer inactive, D1 antagonist inactive, D1 PAM inactive and TRHR agonist inactive.
CCCn1c(SCC(=O)NCc2ccc3c(c2)OCO3)n[nH]c1=O was read as D1 ag inactive, TRHR enhancer inactive, D1 antagonist inactive, D1 PAM inactive and TRHR agonist inactive.
For CC(NCCC(c1ccccc1)c1ccccc1)c1ccccc1 (stereo unspecified) the results were D1 ag 60, TRHR enhancer inactive, D1 antagonist inactive, D1 PAM inactive and TRHR agonist inactive.
For COC(=O)c1ccc(CN2CCC(CO)(Cc3ccccc3Cl)CC2)cc1 the results were D1 ag inactive, TRHR enhancer inactive, D1 antagonist inactive, D1 PAM inactive and TRHR agonist inactive.
Cc1cc(Cl)ccc1OCCCC(=O)NC1CCN(C)CC1 was read as D1 ag inactive, TRHR enhancer inactive, D1 antagonist -42, D1 PAM inactive and TRHR agonist inactive.
CCCCOC(=O)c1ccc(NC(=O)Cc2coc3ccc(C(C)C)cc23)cc1 was read as D1 ag inactive, TRHR enhancer inactive, D1 antagonist inactive, D1 PAM inactive and TRHR agonist inactive.
`O=C(Nc1cccc(C(=O)N2CCCCC2)c1)c1nsc2ccccc12` gave D1 ag inactive, TRHR enhancer inactive, D1 antagonist inactive, D1 PAM inactive and TRHR agonist inactive.
Screening CC(C)OCCCNC(=O)CCCn1c(SCC(=O)c2ccc(F)cc2)nc2c(sc3ccccc32)c1=O returned D1 ag inactive, TRHR enhancer inactive, D1 antagonist inactive, D1 PAM inactive and TRHR agonist inactive.
Screening CCOC(=O)c1sc2nc(C)nc(NCCc3ccccn3)c2c1C returned D1 ag inactive, TRHR enhancer inactive, D1 antagonist inactive, D1 PAM inactive and TRHR agonist inactive.
For Nc1c(C(=O)Nc2cccc(F)c2)sc2nc(-c3cccs3)ccc12 the results were D1 ag 32.5, TRHR enhancer inactive, D1 antagonist inactive, D1 PAM inactive and TRHR agonist inactive.
`COc1ccc2c(C)cc(C)nc2n1` gave D1 ag inactive, TRHR enhancer inactive, D1 antagonist -33.2, D1 PAM inactive and TRHR agonist inactive.
For O=C(CNC(=O)C(c1ccccc1)c1ccccc1)N/N=C\c1cccc(O)c1 the results were D1 ag 52, TRHR enhancer inactive, D1 antagonist inactive, D1 PAM inactive and TRHR agonist inactive.
For Nc1[nH]n2c(=O)c3c(nc2c1N=Nc1ccc(Cl)cc1)CCCC3 the results were D1 ag inactive, TRHR enhancer inactive, D1 antagonist -50, D1 PAM inactive and TRHR agonist inactive.
For CCc1ccc(NC(=O)C(C)OC(=O)c2cc(=O)[nH]c3ccc(S(=O)(=O)Nc4ccc(F)cc4)cc23)cc1 (stereo unspecified) the results were D1 ag inactive, TRHR enhancer inactive, D1 antagonist -37, D1 PAM inactive and TRHR agonist inactive.
For Cc1ccc(-n2ncc3c2CC(C)(C)CC3NC(=O)CCN2CCCO2)cc1 (stereo unspecified) the results were D1 ag inactive, TRHR enhancer inactive, D1 antagonist inactive, D1 PAM inactive and TRHR agonist inactive.
`Cn1c(=O)c(=O)n(C)c2cc(N3CCCC3)c(NC(=O)c3ccccc3F)cc21` gave D1 ag inactive, TRHR enhancer inactive, D1 antagonist inactive, D1 PAM inactive and TRHR agonist inactive.
For Cc1ccc(S(=O)(=O)N2CCCCC2)cc1NC(=O)Cn1ccsc1=N the results were D1 ag inactive, TRHR enhancer inactive, D1 antagonist -39.1, D1 PAM inactive and TRHR agonist inactive.
For Cn1cc(CCNC(=O)C2CCC(=O)N(CCc3ccc(Cl)cc3)C2)cn1 (stereo unspecified) the results were D1 ag inactive, TRHR enhancer inactive, D1 antagonist -52, D1 PAM inactive and TRHR agonist inactive.
For COC(=O)c1cc(NC(=O)Nc2cc(OC)ccc2OC)cc(C(=O)OC)c1 the results were D1 ag inactive, TRHR enhancer inactive, D1 antagonist inactive, D1 PAM inactive and TRHR agonist inactive.
`O=C(Nc1cccc(Cl)c1)Nc1csc([N+](=O)[O-])c1` gave D1 ag inactive, TRHR enhancer inactive, D1 antagonist -47, D1 PAM inactive and TRHR agonist inactive.
Screening CCOc1ccc(CNCCNC(=O)c2nonc2N)cc1 returned D1 ag inactive, TRHR enhancer inactive, D1 antagonist inactive, D1 PAM inactive and TRHR agonist inactive.
Screening COc1ccc(S(=O)(=O)NCc2ccc3c(c2)OCO3)cc1C returned D1 ag inactive, TRHR enhancer inactive, D1 antagonist -87, D1 PAM inactive and TRHR agonist inactive.
Screening CCCN(C(=O)c1cc2c(Cl)nc3ccccc3c2s1)c1cccc(C)c1 returned D1 ag inactive, TRHR enhancer 39.9, D1 antagonist inactive, D1 PAM inactive and TRHR agonist inactive.
